# Shown are actives, neighbours in structure and some others; about 11% of the full set was active somewhere.
# G9a inh: blocks human histone lysine methyltransferase G9a; Q96KQ7; G9a H3K9 monomethylation, AlphaScreen, 2 h; Potency, µM (doses to about 102 µM), for inactives: top-dose activity, negative = inhibition, usual class: inhibitors; hit rate 8.8% among 350,000; AID 504332; also: % is scaled to controls: 0 for no effect and ±100 for the full control effect; nearly all actives have a fitted effect of over 75% in size
#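 Quantitative HTS format: methyltransferase activity on a biotin-tagged H3K9 peptide is measured by AlphaScreen, using a rabbit anti-monomethyl-H3K9 antibody with streptavidin donor and anti-IgG acceptor beads. Final levels are 20 nM enzyme, 500 nM peptide, 20 uM SAM; 2 h RT.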
# L3MBTL1 inh: blocks human L3MBTL1 | Q9Y468 | AlphaScreen L3MBTL1–H3K9me1 peptide binding | Potency, µM (doses to about 57.1 µM), inactives show at the top dose activity, negative = inhibition, usual class: inhibitors | hit rate 0.66% among 230,000 | AID 485360; also: % is scaled to controls: 0 for no effect and ±100 for the full control effect; nearly all actives have a fitted effect of over 60% in size
#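 Displacement of a biotinylated histone H3(1-15) peptide monomethylated at Lys9 (75 nM) from L3MBTL1 (50 nM) was measured by AlphaScreen after a 30 min room-temperature compound incubation; cefsulodin titration served as intraplate control.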
# JMJD2A Tudor inh: blocks the human JMJD2A Tudor domain. Potency, µM (highest dose often 114 µM), inactives show at the highest dose activity change, negative = inhibition, hits mostly inhibitors. hit rate 4.4% among 390,000. AlphaScreen JMJD2A-Tudor / H3K4me3 peptide binding. O75164; also: % is scaled to controls: 0 for no effect and ±100 for the full control effect; nearly all actives have a fitted effect of over 50% in size
# HP1b chromo inh: blocks HP1-beta chromodomain binding to methylated histone tails | AID 540317 | Potency, µM (series often up to 114 µM), for the others: at the top dose activity change, negative = inhibition, most hits filed as inhibitors | AlphaScreen HP1-beta / biotin-H3K9me3 peptide binding | hit rate 0.56% among 390,000; also: nearly all actives have a fitted effect of over 70% in size
#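 HP1-beta protein (50 nM final) preincubated 30 min at room temperature with biotinylated H3(1-18)K9me3 peptide (50 nM) in PBS pH 7.4, 0.01% Tween-20, then compound added for 30 min. AlphaScreen streptavidin donor/nickel chelate acceptor beads (10 ug/mL final), 30 min dark, luminescence read.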
# BAZ2B block: BAZ2B (human) inhibition | AlphaScreen BAZ2B-H3K14Ac peptide displacement | Q9UIF8 | hit rate 4.4% among 360,000 | Potency, µM (doses to about 114 µM), for inactives: at the highest dose activity change, negative = inhibition, usual class: inhibitors; also: % is scaled to controls: 0 for no effect and ±100 for the full control effect; nearly all actives have a fitted effect of over 60% in size
#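 In this displacement format the biotinylated H3(5-23) peptide acetylated at Lys14 serves as ligand at 50 nM, with BAZ2B at 50 nM in PBS pH 7.4 containing 0.01% Tween-20. Donor and acceptor beads are 10 ug/mL final.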
# * = called active by the depositor; ? = inconclusive; . = no result shown; [ ] = another dose, or the depositor's remark. Calls follow the shape of the dose curve; as a rule, active = well fitted inhibition curve with a large enough effect; inconclusive = small, poorly fitted or top-dose-only effect; inactive = no such curve, though single readings can be large or run the other way. Potency is read from the fitted curve at half-maximal effect.
SMILES,G9a inh,L3MBTL1 inh,JMJD2A Tudor inh,HP1b chromo inh,BAZ2B block
CCOc1ccc(C=NN2CCCCCC2)cc1OCC,.,.,39.8µM*,?,.
Cc1cccc(-c2c3c(=O)n(C)c(=O)n(C)c3cn2-c2cc(N)c(Cl)cc2Cl)c1,?,.,?,9.7%,?
COc1ccccc1NC(=O)c1ccc2ccccc2c1,.,.,61.6%,.,.
CCN(CC)c1ccc(C(=O)NCc2nc3cccnc3n2Cc2ccc(C)cc2)cc1,-2.4%[59 µM],.,?,11.2%[57 µM],-33.1%
Cc1cc(C)cc(N=Cc2[nH]c3ccc(Br)c(Cl)c3c2O)c1,12.6µM*,2.8%,?,?,?
O=C(CN1CC(=O)Nc2ccccc21)NCCc1ccc(Cl)cc1Cl,?,.,-7.5%,48.7%,-11.3%
CCOc1ccc(C(=O)CN2CCN(S(=O)(=O)c3ccc(OC)cc3)CC2)cc1,12.6µM*,6.1%,-32.0%,50.1%,-1.5%
Fc1ccc(-n2ncc3c(NCCCn4ccnc4)ncnc32)cc1,-1.1%[59 µM],.,-21.7%,8.7%,-21.6%
CCC(C(=O)O)n1c(C(F)(F)F)nc2ccccc21 (stereo not drawn),0.3%[12.7 µM],0.5%[11.4 µM],14.4%,37.2%,10.4%
O=c1c(S(=O)(=O)c2ccccc2)cn(Cc2ccc(F)cc2)c2cc(N3CCCCC3)c(F)cc12,9.8%[59 µM],.,-2.0%,66.6%,-1.3%
CC1CCCC(C)N1C(=O)COC(=O)CNC(=O)c1ccccc1 (stereo not drawn),-9.9%[59 µM],-5.0%,-2.1%,20.3%,9.9%
Cn1c(-c2cccc(Br)c2)cnc1NCc1ccccc1O,.,-15.5%,20µM*,?,50.1µM*
CCN(CC)S(=O)(=O)c1ccc(NC2=NS(=O)(=O)c3ccccc32)cc1,4.3%,.,-4.9%,32.8%,?
CCOc1ccc(-c2nc(Cn3c(=O)cc(-c4ccccc4)c4c(C)nn(C)c43)c(C)o2)cc1,-2.1%[59 µM],.,-11.0%,10.6%,-1.4%
Cc1ccc(-c2n[nH]c(=S)n2C)cc1,10µM*,3.1%,3.16µM*,?,13.0%
Cc1nc(-c2cccc(F)c2)sc1CCNC(=O)C(=O)Nc1ccc2c(c1)OCO2,13.5%[59 µM],.,-11.8%,19.8%[57 µM],-5.3%
COc1ccc(C2=NN(C(N)=S)C(c3ccco3)C2)cc1 (stereo not drawn),22.4µM*,-15.6%,-35.6%,-15.9%,?
CCCCNC(=O)c1sc(=S)n2c1[nH]c(=O)c1ccccc12,?,-10.4%,79.4µM*,-32.3%,50.1µM*
COC(=O)c1ccccc1NC(=O)c1cc2nc(-c3ccc(OC)cc3)cc(C(F)(F)F)n2n1,13.8%[59 µM],.,-1.4%,31.6%,5.0%
COc1ccc(C2=NN(C(=O)CSc3nnc(-c4ccccc4F)o3)C(c3ccco3)C2)cc1 (stereo not drawn),44.7µM*,-7.6%,-15.6%,1.6%,-7.3%
Nc1nc2ccc(NC(=O)c3ccco3)cc2s1,?,.,-12.7%,-25.3%,-34.2%
COc1ccccc1Nc1nc(-c2cccc(N3C(=O)c4ccccc4C3=O)c2)cs1,25.1µM*,-4.2%,-12.8%,17.2%,-2.6%
C/C(=C\C(=O)c1ccccc1)Nc1ccc(N2CCOCC2)cc1,79.4µM*,.,-27.0%,22.8%,-1.0%
CCCCSCCCNC(=O)C1CCN(Cc2nc(-c3ccc(CC)cc3)oc2C)CC1,-33.5%[59 µM],.,?,-7.5%,-17.7%
CC(=O)CSc1nsc(SCC(C)=O)c1C#N,8.91µM*,-7.5%,-30.0%,-7.9%,-2.3%
Nc1cc2nc[nH]c2cc1N,17.8µM*,-12.7%,50.1µM*,41.3%,28.2µM*
COc1ccc(N2CCN(S(=O)(=O)c3ccc(OC)c(-c4noc(C)n4)c3)CC2)cc1,-23.5%[59 µM],.,-5.5%,23.6%,-5.3%
CC1CCc2c(sc3nnn(Cc4cccc(C(=O)OC(C)C)c4)c(=O)c23)C1 (stereo not drawn),17.8µM*,.,5.7%,35.1%,3.3%
O=C(CSc1ncn(-c2ccccc2)n1)Nc1ccc2c(c1)OCO2,?,-0.4%,89.1µM*,12.1%,-1.0%
CCCOc1ccc(CSc2nnc(CCC)n2N)cc1,-2.2%,0.7%,-9.8%,11.1%,5.1%

# Screens as filed in PubChem BioAssay.
